Source: the supplement of paper PMC10646978
± gives the standard deviation.

tested on: RAW-Dual (murine macrophage reporter line); test: NF-kB reporter (SEAP) activity fold change vs agonist alone; higher = enhanced NF-kB activity; conditions: modulator concentration 10 µM; agonist: CpG ODN 1826 0.5 ug/mL
Summary of the method: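 RAW-Dual murine macrophage reporter cells were plated at 50 000 per well in 384-well plates, pin-transferred compound to 10 μM final, and pre-incubated for 1 hour at 37 °C before a PRR agonist was added and the cells incubated overnight. NF-κB activity was read from supernatant SEAP with QUANTI-Blue at 620 nm absorbance, and IRF activity from Lucia luciferase with QUANTI-Luc by luminescence. Each signal was expressed as fold change by dividing by the mean agonist-only control on the same plate. Two replicate plates were averaged, with errors obtained by propagation.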

Compound | NF-kB reporter
CC(=O)Nc1ccc(C(=O)NCC#CCN(C)C)cc1 | 0.899 ± 0.04
CC(=O)Oc1ccc(C=Cc2cc(OC(C)=O)cc(OC(C)=O)c2)cc1 | 1.12 ± 0.069
O=C(O)COc1cc(Cl)c(Cl)cc1Cl | 0.993 ± 0.076
Cc1ccc(C)c2sc(N3CCN(C)CC3)nc12.Cl | 0.743 ± 0.18
COc1ccccc1CC(=O)N1CCN(Cc2cnnn2-c2ccccc2F)CC1 | 0.894 ± 0.048
Cc1cccc2sc(NC(=O)c3cccn(Cc4ccc(Br)cc4)c3=O)nc12 | 1.06 ± 0.12
CCN(CC)CCOC(=O)C(O)(c1ccccc1)c1ccccc1.Cl | 1.16 ± 0.16
O=C(NCCN1CCN(c2ccccc2)CC1)c1ccc(F)cc1 | 1 ± 0.081
c1cc2c(cc1C1OCC3C(c4ccc5c(c4)OCO5)OCC13)OCO2 (stereo not drawn) | 0.745 ± 0.22
CN1C2CCC1CC(OC(=O)C(CO)c1ccccc1)C2 (stereo not drawn) | 1.23 ± 0.29
COc1cc2c(c(OC)c1OC)-c1ccc(O)c(=O)cc1C(NC(C)=O)CC2 (stereo not drawn) | 2.16 ± 0.12
O=C1NC(=O)N(c2ccccc2F)C(=O)C1=Cc1ccc(OCc2ccc([N+](=O)[O-])cc2)c(Cl)c1 | 0.917 ± 0.072
CCCCCC(=O)NC(Oc1ccc([N+](=O)[O-])cc1)C(Cl)(Cl)Cl (stereo not drawn) | 0.988 ± 0.091
C=C1C[C@@H]2[C@H](CC[C@]3(C)C(=O)CC[C@@H]23)[C@@]2(C)C=CC(=O)C=C12 | 0.843 ± 0.064
O=C1NC(=O)C(=Cc2cccn2-c2ccc(Br)cc2)C(=O)N1 | 1.09 ± 0.09
CC(C)N(CCC(C(N)=O)(c1ccccc1)c1ccccn1)C(C)C (stereo not drawn) | 0.86 ± 0.23
CCNCC.O=C(O)Cc1ccccc1Nc1c(Cl)cccc1Cl | 1.16 ± 0.18
Cc1cc(N2CCNCC2)c2ccccc2n1 | 0.0643 ± 0.01
